Hits are enriched below; roughly 2.3% of the tested compounds scored in any of these assays.
iPSC survival up – enhancers of human iPSC single-cell survival. hiPSC single-cell survival, ATPlite luminescence; 100% = ROCK inhibitor wells, 0% = DMSO. survival enhancement, % at 20 µM. 0.044% of 360,000 active; in the data active means survival enhancement above about 18%;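 further: cells exposed to compounds for 16 hours before the ATP read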
KKLEB tox – counter-screen for CF NF-kB inhibitors: cytotoxicity; KKLEB CF airway cells viability, ATPlite luminescence, overnight; hits give low values; cells stimulated with P. aeruginosa culture filtrate; activity change (cytotoxicity), % at 5 µM; 0.36% of 360,000 active;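 active means corrected activity change at or below -50% at 5 µM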
TWEAK-Fn14 inh – TWEAK-Fn14 signaling inhibition. TWEAK-stimulated Fn14 reporter cells, luciferase luminescence, 8 h. inhibition, % at 10 µM. 2% of 360,000 active. AID 1159606; in the data active means inhibition above about 50%
HIF-2a block – inhibitors of HIF-2a | 786-0 RCC cells HIF-2a reporter, luciferase luminescence, overnight | inhibition, % at 18.8 µM | 0.72% of 360,000 active | AID 624352;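 active means inhibition of the luminescence signal of 40% or more relative to plate controls, in a single-dose primary screen at 18.75 µM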
LGR2 inh – Drosophila LGR2 receptor signaling inhibition; HEK293 LGR2, CRE-luciferase, bursicon-stimulated, 4 h; inhibition, % at 9.99 µM; 0.35% of 380,000 active; AID 720647;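 active means drop in luminescence signal, shown as inhibition above about 50% in the replicate tests, limit read from the data, passing the limit was not always enough; inconclusive means probably only some replicates passing the limit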;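 further: agonist challenge used bursicon conditioned medium at about half maximal strength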
CF NFkB block – blocks PAF-induced NF-kB reporter in cystic fibrosis cells | KKLEB NF-kB-GFP reporter, GFP fluorescence overnight | inhibition, % at 5 µM | 0.86% of 360,000 active | AID 588850;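 active means at least 50% inhibition at 5 µM, scaled per plate between neutral and stimulator controls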;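 further: PAF is a Pseudomonas aeruginosa culture filtrate used as stimulus; plate controls were PAF-stimulated DMSO wells for no effect and unstimulated DMSO wells for full effect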
Active calls of the source: *.

`CCN(CCCl)c1cc(CN(C)C)cc(NC(=O)c2ccc(C(=O)Nc3cc(CN(C)C)cc(N(CC)CCCl)c3)cc2)c1` gave iPSC survival up -4.4, KKLEB tox -88.9*, TWEAK-Fn14 inh 99.1*, HIF-2a block 70.0*, LGR2 inh 95.1* and CF NFkB block 79.7*.
For COc1cc([N+](=O)[O-])c2nc(C)ccc2c1[N+](=O)[O-] the results were iPSC survival up -2.9, KKLEB tox -22.5, TWEAK-Fn14 inh 25.2, HIF-2a block -9.9, LGR2 inh 1.2 and CF NFkB block 25.5.
Screening N#Cc1ccc(-c2ccc([C@@H]3[C@H](CO)N4CCCCN(C(=O)Cc5ccccc5)C[C@@H]34)cc2)cc1 returned LGR2 inh -8.8.
`COC(=O)C1CN(C#N)N(c2ccc(Cl)cc2)C12c1ccccc1-c1ccccc12` (configuration not stated) gave iPSC survival up -4.8, KKLEB tox -102.3*, TWEAK-Fn14 inh 91.8*, HIF-2a block 90.4*, LGR2 inh 99.6* and CF NFkB block 96.9*.
CN1CCN(c2ccc([N+](=O)[O-])c3no[n+]([O-])c23)CC1 was read as iPSC survival up -0.6, KKLEB tox -55.5*, TWEAK-Fn14 inh 104.3*, HIF-2a block 61.2*, LGR2 inh 105.4* and CF NFkB block 59.0*.
CCCOC(=O)c1ccc(-[n+]2c(-c3ccccc3)cc(-c3ccccc3)cc2-c2ccccc2)cc1 was read as iPSC survival up -1.6, KKLEB tox -10.5, TWEAK-Fn14 inh 61.8*, HIF-2a block -8.8, LGR2 inh -4.7 and CF NFkB block 28.9.
O=C(Nc1ccc(OC(=O)N2CCCC2)cc1)N1CCOCC1 was read as iPSC survival up 3.8, KKLEB tox 9.9, TWEAK-Fn14 inh -10.4, HIF-2a block -7.9, LGR2 inh 3.4 and CF NFkB block -16.6.
`CCOC(=O)[C@]12Cc3cc(C)ccc3[C@H]1N(CCC(=O)OC)C(=O)c1ccccc12` gave iPSC survival up -1.6, TWEAK-Fn14 inh 17.7, HIF-2a block 25.3 and LGR2 inh 52.8*.
C=C1C(=O)O[C@@H]2C[C@@H](C)[C@@H]3C=CC(=O)[C@@]3(C)[C@@H](OC(=O)CC(=O)O[C@H]3[C@@H]4C(=C)C(=O)O[C@@H]4C[C@@H](C)[C@@H]4C=CC(=O)[C@]43C)[C@H]12 was read as iPSC survival up 4.2, KKLEB tox -36.6, TWEAK-Fn14 inh 105.3*, HIF-2a block 97.4* and CF NFkB block 80.5*.
`COc1cc(OC)c(OC)cc1CN1CCN(C(=O)Cc2ccccc2)CC1` gave iPSC survival up -0.2, KKLEB tox -11.9, TWEAK-Fn14 inh 96.6*, HIF-2a block 17.6, LGR2 inh 4.4 and CF NFkB block -2.1.
OC[C@H]1Nc2ccc(C#Cc3cccnc3)cc2[C@H]2NCC[C@H]21 was read as LGR2 inh 12.9.
For CC(C)c1oc(=O)cc2c1[C@@H](O)[C@H]1OC(=O)[C@@]3(C)C[C@@H](O)[C@@H](O)[C@@]2(C)C13 (some centres not stated) the results were iPSC survival up -1.4, KKLEB tox 1.8, TWEAK-Fn14 inh 87.6*, HIF-2a block 38.8, LGR2 inh 78.5* and CF NFkB block 18.5.
CC(C)c1oc(=O)cc2c1[C@@H](O)[C@H]1OC(=O)[C@@]3(C)CC[C@@H](O)[C@@]2(C)C13 (some centres not stated) was read as iPSC survival up -2.0, KKLEB tox -7.3, TWEAK-Fn14 inh 49.8, HIF-2a block 35.2, LGR2 inh 67.0* and CF NFkB block 13.6.
Screening O=C(O)[C@@H]1[C@@H](CO)[C@@H]2Cn3c(ccc(-c4ccccc4)c3=O)[C@H]1N2S(=O)(=O)c1ccccc1F returned LGR2 inh 0.8.
CC12CCC(O)CC1CCC1C2CCC2(C)C(C3=CC(=O)OC3)C(O)CC12O (configuration not stated) was read as iPSC survival up -1.5, KKLEB tox -48.8, TWEAK-Fn14 inh 53.4*, HIF-2a block 15.6, LGR2 inh 77.1* and CF NFkB block 71.4*.
`COC(=O)[C@@H]1[C@@H](CO)[C@@H]2Cn3c(ccc(-c4ccccc4F)c3=O)[C@H]1N2` gave LGR2 inh -13.3.
For O=[N+]([O-])c1ccc(N(CCO)CCO)c2c1no[n+]2[O-] the results were iPSC survival up -5.8, KKLEB tox -44.5, TWEAK-Fn14 inh 19.6, HIF-2a block 50.6*, LGR2 inh inconclusive and CF NFkB block -0.1.
For COC1/C=C/C=C(\C)Cc2cc(O)c(Cl)c(c2)N(C)C(=O)CC(OC(=O)C(C)C)C2(C)OC2C(C)C2CC1(O)NC(=O)O2 (configuration not stated) the results were iPSC survival up -1.4, KKLEB tox -22.7, TWEAK-Fn14 inh 19.6, HIF-2a block 34.6, LGR2 inh -9.9 and CF NFkB block 58.3*.
O=C(Cc1ccncc1)N1CCCCN2[C@H](C1)[C@H](c1ccc(C#CC3(O)CCCC3)cc1)[C@@H]2CO was read as LGR2 inh -2.6.
For COCC#Cc1ccc([C@@H]2[C@@H](CO)N3CCCCN(C(=O)Cc4ccccn4)C[C@@H]23)cc1 the results were LGR2 inh 5.0.
COc1cccc(-c2ccc([C@H]3[C@@H](CO)N4CCCCN(C(=O)Cc5ccncc5)C[C@H]34)cc2)c1 was read as LGR2 inh 8.3.
`CCN1/C(=C/C=C/C2=[N+](CC)c3ccccc3C2(C)C)C(C)(C)c2ccccc21` gave iPSC survival up -3.1, KKLEB tox -42.5, TWEAK-Fn14 inh 81.6*, HIF-2a block 39.3*, LGR2 inh 54.5* and CF NFkB block -84.8.
For Oc1c(Cl)cccc1Cc1cc(Cl)cc(Cl)c1O the results were iPSC survival up 3.7, KKLEB tox -19.0, TWEAK-Fn14 inh 65.5*, HIF-2a block -3.3, LGR2 inh -1.0 and CF NFkB block 61.0*.
`CCOC(=O)[C@]12Cc3cc(Cl)ccc3[C@H]1N(C1CCCCC1)C(=O)c1cc(OC)ccc12` gave iPSC survival up -2.0, TWEAK-Fn14 inh 101.9*, HIF-2a block 89.0* and LGR2 inh 100.9*.
`O=C(O)[C@H]1[C@H](CO)[C@H]2Cn3c(ccc(-c4ccc(F)cc4)c3=O)[C@@H]1N2CC1CCCC1` gave LGR2 inh -19.9.
`O=C(Cc1cccnc1)N1CCCCN2[C@H](CO)[C@@H](c3ccc(C#CC4CCCC4)cc3)[C@@H]2C1` gave LGR2 inh 0.3.
